Screens: PubChem BioAssay, National Center for Advancing Translational Sciences (NCATS)
Pf growth 48h – P. falciparum growth inhibition at 48 hours (one generation) | P. falciparum luciferase growth in erythrocytes, 48 h | Potency, µM (highest dose often 28.7 µM), for the others: top-dose activity change, negative = inhibition, hits mostly inhibitors | 5.9% of 310,000 active; further: on the % scale 0 is the no-effect control and ±100 the full control effect
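Growth was read as firefly luciferase luminescence after a 48 h, 37 C, 5% CO2 exposure of compounds to reporter-bearing P. falciparum cultures (0.1% parasitemia, 2% hematocrit final) in Albumax-supplemented RPMI 1640.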
Vaccinia Venus – inhibitors of vaccinia virus (Venus reporter) | Vaccinia virus Venus reporter expression, fluorescence | AID 720580 | Potency, µM (series often up to 36.5 µM), without a hit: top-dose activity change, negative = inhibition, hits mostly inhibitors | 0.46% of 330,000 active; calls by dose curve; tested in A549 cells; further: on the % scale 0 is the no-effect control and ±100 the full control effect; nearly all actives have a fitted effect of over 30% in size
HCV inh – blocks hepatitis C virus. 3.4% of 340,000 active. Huh7.5.1 HCVcc-Cre infection, luciferase reporter, 44 h. Potency, µM (top dose mostly 41.8 µM), for inactives: at the top dose activity change, negative = inhibition, most hits filed as inhibitors; further: on the % scale 0 is the no-effect control and ±100 the full control effect
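Luciferase read-out (15 sec integration) after a 15 min room-temperature substrate step quantifies HCVcc-Cre infection. Cells, 1,000 per well, had compound added 4 h post-plating, then virus at ~0.5 moi, and were cultured 44 h.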
Vaccinia mCherry – inhibitors of vaccinia virus infection (mCherry reporter signal); Vaccinia virus mCherry reporter infection, fluorescence; Potency, µM (top dose mostly 36.5 µM), without a hit: top-dose activity change, negative = inhibition, hits mostly inhibitors; 0.63% of 310,000 active; AID 720579; calls by dose curve; tested in A549 cells; further: on the % scale 0 is the no-effect control and ±100 the full control effect; nearly all actives have a fitted effect of over 35% in size
Pf growth 96h – inhibits malaria parasite growth, 96 h | P. falciparum luciferase reporter growth, 96 h | Potency, µM (doses to about 28.7 µM), inactives show at the top dose activity change, negative = inhibition, actives largely listed as inhibitors | 6.9% of 320,000 active | AID 504834; further: on the % scale 0 is the no-effect control and ±100 the full control effect
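Infected RBCs, 2% Hct / 0.05% parasitemia final; luciferase-reporter P. falciparum; cpd 96 h, 37 C, 5% CO2; luciferase detection reagent; luminescence.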
NS1 function inh – influenza NS1 inhibition; Potency, µM (titrated, usually from 46.1 µM), inactives show top-dose activity, positive = more growth; 0.4% of 270,000 active; calls by dose curve; further: actives are rising curves; nearly all actives have a fitted effect of over 50% in size
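In this qHTS, NS1 from influenza A is expressed in budding yeast, where it slows growth. Cells are switched from glucose to 2% galactose medium (pH 6.0, -URA), treated with compound, and growth recovery is read at OD600.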
* = called active by the depositor; i = inactive; ? = inconclusive; . = no result shown; [ ] = remark or other dose. Most compounds without a hit are left out; they make up all but 11% or so of the library. Unless noted, the call rests on the fitted dose curve; in most records, active means well fitted inhibition curve with a large enough effect; inconclusive means small, poorly fitted or top-dose-only effect, or another doubt; inactive means no such curve, though single readings can be large or run the other way. Potency means the concentration at half of the fitted maximal effect.

SMILES | Pf growth 48h | Vaccinia Venus | HCV inh | Vaccinia mCherry | Pf growth 96h | NS1 function inh
COc1ccc(C2CC(O)(c3ccccc3)Oc3cc(OC)cc(OC)c32)cc1 (configuration not stated) | ? | -19.9% | -62.2% | ? | ? | 28.0%
O=C(CN1C2=NCCCN2c2ccccc21)c1ccc(Cl)cc1Cl | 0.37µM* | -24.2% | ? | ? | -8.7% | -2.1%
Cc1cc(C)c2c(c1)cc(C)c1nnc(SCC(=O)N3CCCc4ccccc43)n12 | 1.4% | -0.6% | -13.5% | i | 5.86µM* | 3.5%
NS(=O)(=O)c1cc(-c2nn[nH]n2)c(NCc2cccs2)cc1Cl | -9.6% | . | . | . | 12µM* | .
Cc1ccc(CN2CCC3CCC(C3)C2)c(O)c1 (configuration not stated) | . | -8.4% | 10.9% | -10.9% | . | .
O=C(NCc1ccc(Cl)cc1)Nc1ccc(F)cc1 | 22.6% | . | -6.3% | . | ? | 1.4%
O=C(COc1ccc2ccccc2c1)NNC(=O)Cc1ccccc1 | 6.9% | -2.5% | 19.8% | -14.6% | 20.2% | 8.3%
COc1ccc2[nH]c3c(c2c1)CCN1C(=O)N([C@@H](C)C(=O)NCc2c(F)cccc2Cl)C(=O)[C@]31C | ? | -5.7% | ? | -1.5% | ? | -3.8%
CC(C)C(NC(=O)CSCc1ccc([N+](=O)[O-])cc1)C(C)C | ? | -14.6% | -13.5% | -21.8% | 18.5% | -14.7%
COc1ccc(NC(=O)c2ccc(-c3ccc([N+](=O)[O-])cc3)o2)cc1 | 18.3% | 9.5% | -15.1% | -11.7% | -15.2% | .
COc1ccc(C2=NOC(C(=O)N3CCOCC3)C2)cc1OC (configuration not stated) | 108.9% | . | 3.0% | . | 108.7% | -17.5%
Cc1onc(-c2ccccc2Cl)c1C(=O)OCC(=O)Nc1cccc(S(=O)(=O)N2CCOCC2)c1 | ? | -14.3% | ? | -12.1% | 31.0%[1.15 µM] | 21.0%
Cc1cccc(NC(=O)COC(=O)CCc2c[nH]c3ccccc23)c1C | 13.1µM* | . | -3.6% | . | ? | .
CN(C)c1cccc(N=C2C=C(N3CCOCC3)CC(C)(C)C2)c1 | ? | -4.1% | 0.3% | -11.7% | 0.0% | 3.7%
COc1ccc(-c2nc3c(c(=O)[nH]c(=O)n3Cc3ccccc3)n2C)cc1 | 5.2% | -6.2% | -0.7% | . | . | 6.8%
COc1cc(C(=O)Nc2ccccc2N2CCCCC2)cc(OC)c1OC | . | -15.0% | ? | i | ? | -7.9%
CC(=O)Nc1ccc(NC(=O)c2ccc(COc3ccc(Cl)cc3Cl)o2)cc1 | . | -13.1% | . | -13.2% | . | .
COc1ccc(C(=O)Nc2ccc(N3CCN(C)CC3)cc2)cc1 | 107.4% | . | 18.0% | . | 0.0928µM* | -24.3%
Clc1cccc(N2CCN(Cc3nc(-c4ccccc4)no3)CC2)c1 | 1.8% | . | 7.1% | . | 5.86µM* | -38.6%
COc1ccc2[nH]c3c(c2c1)CCN1C(=O)N([C@@H](C)C(=O)NCCc2ccc(F)cc2)C(=O)[C@]31C | -29.4% | -15.3% | ? | -13.5% | 8.28µM* | -97.6%
COCCNc1nc(N)c([N+](=O)[O-])c(NCC2CCCO2)n1 (configuration not stated) | -2.3% | -17.3% | 0.6% | -24.4% | -5.3% | 1.1%
Cc1nc(NC(C)c2ccccc2)c2oc3ccccc3c2n1 (configuration not stated) | ? | ? | 6.31µM* | ? | ? | -151.2%
C/C(=N\O)c1sc(-c2ccccc2)nc1C | 478.1% | -11.3% | 9.7% | 0.1% | i | .
CC1C[N+](=C2C=C(N3CCOCC3)CC(C)(C)C2)CC(C)O1 (configuration not stated) | ? | 3.6% | 7.0% | i | 11.7µM* | -2.7%
CS(=O)(=O)N1CCCC(C(=O)NCc2ccco2)C1 (configuration not stated) | 21.0% | -0.8% | 9.1% | -21.0% | ? | 1.6%
SMILES | Pf growth 48h | Vaccinia Venus | HCV inh | Vaccinia mCherry | Pf growth 96h | NS1 function inh
CN(C)S(=O)(=O)c1cccc(COC(=O)CNC(=O)c2ccc(Br)o2)c1 | 48.1% | -0.1% | ? | -4.2% | 31.2% | .
COc1ccc2[nH]cc(C(=O)CN3CCCC(C)C3)c2c1 (configuration not stated) | -6.4% | 3.2% | -19.6% | -7.9% | 22.5% | 4.9%
COc1ccc2c(OC)c3ccoc3nc2c1OC | 20.7% | -6.3% | ? | -8.1% | -10.7% | -8.4%
C/C(CC(=O)Nc1ccc(Cl)c(C(F)(F)F)c1)=N\NC(N)=S | 45.0% | ? | 6.31µM* | 17.8µM* | 35.0% | 4.7%
Cc1nn(C2CCS(=O)(=O)C2)c(Cl)c1/C=C/C(=O)OCC(=O)c1c[nH]c2ccccc12 (configuration not stated) | ? | -17.4% | 22.4µM* | -17.3% | ? | ?
Cc1cccc(S(=O)(=O)N(CC(=O)Nc2ccccc2C)Cc2ccco2)c1 | . | -24.7% | -19.4% | . | 11.7µM* | 1.8%
CCOc1ccc(NC(=S)NNc2ccnc3cc(Cl)ccc23)cc1 | ? | -12.0% | 3.16µM* | -3.9% | 2.08µM* | .
O=C(NNS(=O)(=O)c1ccccc1)c1ccc(O)cc1 | 51.8% | -14.1% | -3.3% | -10.8% | ? | 9.8%
O=C(c1cccc(S(=O)(=O)N2CCN(c3ccccc3)CC2)c1)N1CCCC(C(F)(F)F)C1 (configuration not stated) | ? | -19.1% | ? | -28.2% | -1.8% | .
Cc1onc(C(=O)N2CCN(c3ccccc3)CC2)c1[N+](=O)[O-] | ? | . | 3.5% | . | ? | -3.1%
CC(=O)Nc1ccc(/C(C)=N\NC(=O)c2ccc(-c3ccccc3)cc2)cc1 | 0.657µM* | . | . | . | ? | 18.4%
CC(C)C[C@H](N)c1cn([C@@H](CCCCN)C(=O)N2CCNCC2)nn1 | 70.6% | 0.794µM* | ? | 0.501µM* | 63.0% | -0.6%
C[C@H](CO)N1C[C@H](C)[C@@H](CN(C)Cc2ccc(Cl)c(Cl)c2)Oc2c(NC(=O)Cc3ccccc3)cccc2C1=O | . | ? | -28.3% | 5.62µM* | . | .
Cc1nn(CC(=O)N2CCN(C)CC2)c(=O)c2ccccc12 | 30.9% | -11.0% | 15.3% | -1.0% | 7.38µM* | -3.3%
Cc1nc2c(C(=O)N3CCOCC3)cnn2c(C)c1Cc1cccc(Cl)c1 | ? | . | . | . | 7.38µM* | -10.1%
CCN(CC)S(=O)(=O)c1cccc(N=Nc2c(O)n(CC)c(=S)n(CC)c2=O)c1 | 23.3% | . | -1.0% | . | -24.5% | 4.5%
